Measured values: PubChem BioAssay AID847 (SRMLSC, 2007)
Out of some 41,000 compounds screened, about 190 (0.46%) were called active. Many of the other results were omitted from the sample, so actives are more common in it than they were. Values without a mark were called inactive.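 The calls were made as follows: active = viability at or below the median of all test compounds minus 3 SD, in both replicates if run twice (cut at about 45% in these data); inconclusive = duplicate replicates that disagree with each other; inactive = viability above that cutoff in every replicate.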

Experiment: SK-BR-3 proliferation inhibitors, primary screen, cell-based, human, 24 h (AID 847);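 also: 100% = median untreated cell wells and 0% = median positive control drug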
Settings: SK-BR-3 viability, CellTiter-Glo ATP luminescence, at 10 µM, active compounds read low

Compound	viability [%]
O=C(Cn1c(=O)sc2ccccc21)Nc1ccc2c(c1)OCCO2	78.4
Cc1sc2c(c1C)c(=O)n(-c1ccccc1)c1nncn21	90.1
O=C1CCC(=O)N1CCOP1(=O)COc2ccccc2OC1	98.7
CCC(=O)Nc1ccccc1C(=O)N1CCN(Cc2ccccc2)CC1	90.1
CCCN1C(=O)C(NC(C)=O)c2cc(OC)ccc21 (stereo not given)	88.1
CCN1C(=O)CS/C1=N\c1nccs1	96
O=S(=O)(c1ccccc1)N(CC(O)CN1CCCCC1)c1ccccc1 (stereo not given)	93
CCN(CC)P(=O)(/C(Cl)=C\Nc1c(C)n(C)n(-c2ccccc2)c1=O)N(CC)CC	104
O=C(Nc1ccc2c(c1)nc1n2CCCCC1)c1cc(S(=O)(=O)N2CCOCC2)ccc1Cl	69
O=C(c1cccs1)N(C(=O)c1cccs1)c1ccccn1	75
C=CCNC(=O)c1ccc(C)c(Br)c1	74.5
CCOC(=O)c1c(C)n(C)c2ccc(OC)c(NC(=O)CN3CCC4(CC3)OCCO4)c12	88.1
O=C(Nc1nn(Cc2ccccc2F)cc1Br)c1cccs1	98.6
Cn1c2c(c(=O)n(C)c1=O)CN(Cc1ccco1)CN2	83.8
CCCc1[nH]nc2c1C(C1CC=CCC1)C(C#N)=C(N)O2 (stereo not given)	96.8
O=C(NC(c1ccccc1)c1ccccc1)N1CCN(CCO)CC1	93
CC1Cc2ccccc2N1C(=O)CSc1nnc(-c2ccc(S(=O)(=O)N3CCCCC3)cc2)o1 (stereo not given)	96
CN1CCN(CC(=O)C23CC4CC(CC(C4)C2)C3)CC1	122
N#Cc1c(NC(=O)CSc2nc3ccccc3c(=O)n2Cc2ccco2)sc2c1CCCC2	72.2
Cc1cc(C(F)(F)F)c(C#N)c(SCC(=O)NC2CC2)n1	109
COC(=O)C1(S(=O)(=O)C2(C(=O)OC)CCCC2)CCCC1	105
CCOc1ccccc1NC(=O)CCc1ccc(C)o1	103
CC1(C)NC(=O)N(CCOc2cccc(Oc3ccccc3)c2)C1=O	94.6
COC(=O)c1ccccc1NC(=O)CSc1ccccn1	81.2
CCN(CC)C(=O)CSc1nnc(-c2cnccn2)n1-c1ccc(C)cc1	112

Compound	viability [%]
Clc1ccc(CSc2nnc([C@@H]3CCCN3)o2)cc1	80.8
Cc1cc(Br)ccc1NC(=O)C1CCCO1 (stereo not given)	75.5
CCC(=O)Nc1cccc(NC(=O)CSc2nnnn2C2CCCC2)c1	69
CC(=O)N(CN1C(=O)C2CC=CCC2C1=O)c1cccc(Cl)c1 (stereo not given)	102
COC(=O)c1cn(-c2ccccc2)nc1-c1cccnc1	119
CC(C)OCCCNc1nc2c(c(=O)n(Cc3ccccc3F)c(=O)n2C)n1C	68.2
Cc1nc2nc(COc3ccccc3)[nH]n2c(=O)c1Cc1ccccc1	85.2
O=C(NCC1CCCO1)C(C(=O)c1ccccc1)n1cc(Cl)ccc1=O (stereo not given)	87.7
Cc1ccc(S(=O)(=O)NCC(=O)OCC(=O)N2CCc3ccccc32)cc1	75.8
CC(=O)CCS(=O)(=O)c1ccc(C)c(C)c1	73.8
COc1ccc(Br)cc1/C=N/n1c(C)nnc1C	96.9
CCS(=O)(=O)NCCc1ccc(OC)c(OC)c1	85.1
O.O.O.O=S(=O)([O-])OC[C@H]1O[C@@H](O[C@]2(COS(=O)(=O)[O-])O[C@H](OS(=O)(=O)[O-])[C@@H](OS(=O)(=O)[O-])[C@@H]2OS(=O)(=O)[O-])[C@H](OS(=O)(=O)[O-])[C@@H](OS(=O)(=O)[O-])[C@@H]1OS(=O)(=O)[O-].[Al]	89.7
Cc1ccc(N(CC(O)CN2CCCC2)S(=O)(=O)c2ccccc2)cc1 (stereo not given)	84.9
Cc1ccc2cc(C#N)c(SCC(=O)NCC3CCCO3)nc2c1C (stereo not given)	82.7
CCn1nc(NC(=O)c2ccco2)c2cc3ccc(C)cc3nc21	79.8
C=CCSC1=C(C#N)C(c2cc(Br)c(O)c(OC)c2)CC(=O)N1 (stereo not given)	86.3
COc1cc(-c2nc(S(=O)(=O)c3ccc(Cl)cc3)c(N(C)C)o2)cc(OC)c1OC	75.4
CC(c1ccccc1)n1c(NCCCn2ccnc2)nc2c1c(=O)[nH]c(=O)n2C (stereo not given)	62.8
O=C(Nc1cccc(C(=O)N2CCCC2)c1)c1ccccc1	91.4
COc1cccc(-c2nc(S(=O)(=O)c3ccccc3)c(N3CCOCC3)o2)c1	83.1
Cc1cccc(N2CC(C)Cn3c2nc2c3c(=O)n(CC(=O)OCc3ccccc3)c(=O)n2C)c1 (stereo not given)	72.3
CSCC[C@H](NC(=O)NCCc1ccc(F)cc1)C(=O)O	79.6
COc1ccc(CSc2nc(N3CCOCC3)c3c(c2C#N)CC(C)(C)OC3)cc1	76.6
C[C@H](NC(=O)OC(C)(C)C)c1nnc(SCC(=O)Nc2ccc(Br)cc2)o1	91.1
